Source: ChEMBL document CHEMBL3988442, “University of Dundee, Small-Polar-MMV Screening Library” (2021)
The campaign covered roughly 48,000 compounds. About 13,000 (27%) showed an effect of 50% or more. The list shows a part of the results.

tested on: Wolbachia pipientis; assay: Anti-Wolbachia Cell-Based Screen; type: functional; parameters: scale not given: in the data most compounds retested in dose-response had high values; conditions: 5 µM

Row | Structure (SMILES) | Percent Effect [%]
1 | CN(C)[C@@H]1CN(C(=O)Cc2ccsc2)[C@@H]2CCCO[C@H]12.O=C(O)C(F)(F)F | 105.5
2 | Cc1c(C(=O)O)nnn1Cc1cccc(C(F)(F)F)c1 | 6.81
3 | CN1CCN(S(=O)(=O)c2cccc(F)c2)Cc2cccnc21.O=C(O)C(F)(F)F | 100.3
4 | O=C(c1ccc(F)c(F)c1)N1C[C@H]2CNC[C@H]2C1 | -36.88
5 | Cc1nc(N2C[C@H]3CC[C@@H](C2)N3)nc2cc(S(C)(=O)=O)ccc12 | 4.923
6 | O=C1NCC2(CCCN(Cc3cccnc3)C2)Oc2ccccc21 (stereo unspecified) | 95.18
7 | Cc1cc(CC(=O)N2CCN(CC3CC3)[C@@H]3CS(=O)(=O)C[C@@H]32)ccc1F | 7.302
8 | CCN1C[C@H]2N(c3ncccn3)CCC[C@@]2(C(=O)NCC2CC2)C1 | 121.2
9 | COCCN1CC=C(c2cccc(OC)c2)CC1 | -4.022
10 | Cc1noc(C)c1CN1C(=O)[C@H]2CC[C@@H]1CN(Cc1cscn1)C2 | -52.5
11 | Cc1nc(C)c(C)c(N2CCC3(CCN(C)C3)C2)n1 (stereo unspecified) | -3
12 | Cc1nc(CN2CCCC3(CCN(c4cccnc4)C3=O)C2)cs1.O=C(O)C(F)(F)F.O=C(O)C(F)(F)F (stereo unspecified) | -13.68
13 | CC(C)NC(=O)N1CCOC2(CCNCC2)C1 | -2.285
14 | O=C(N[C@H]1CN2CCC1CC2)c1cc(Cn2cnc3ccccc32)[nH]n1 | -21.06
15 | O=C(O)C(F)(F)F.O=C(O)C(F)(F)F.c1ccc(OC[C@]23COC[C@H]2CN(Cc2ccoc2)C3)nc1 | -16.38
16 | Cc1ncsc1CN1C[C@@H]2CCCO[C@@H]2[C@H](Nc2ccccn2)C1.O=C(O)C(F)(F)F.O=C(O)C(F)(F)F | 103.9
17 | COc1ccccc1OCC(=O)N1CCN(Cc2noc(C)n2)CC1 | 5.502
18 | COc1cccc(Cn2cc(C3=CCN(CC(=O)N(C)C)CC3)cn2)c1 | 105.2
19 | O=C(COc1cccc(F)c1)N1C[C@@H](O)[C@H](N2CCOCC2)C1 | 106.1
20 | Cc1cccc(CN2C[C@H]3CC[C@@H]2CN(Cc2[nH]cnc2C)C3)n1 | -2.11
21 | Nc1cc(-c2cccc3c2CCNC3)ncn1 | 9.212
22 | NCC1(c2cccc(F)c2)CCOCC1 | -10.48
23 | CC(=O)c1cc(C(=O)N2CC[C@@H]3CC[C@H](C2)N3C)c(=O)[nH]c1C | -5.325
24 | Cn1cc(CN2C[C@@H]3CCC[C@@H](OCc4cccnc4)[C@@H]3C2)cn1 | 52.17
25 | c1ccc(C(Cn2cnnc2)N2CCOCC2)nc1 (stereo unspecified) | 9.343
26 | CSCCCN1CC[C@@]2(O)CCN(c3ncccn3)C[C@H]2C1 | -7.567

Row | Structure (SMILES) | Percent Effect [%]
27 | Cc1nc(C2(NCc3ccc(C#N)cc3F)CCCCC2)no1 | 2.337
28 | Cc1nc(O)cc(CNC(=O)CC[C@@H]2CCCN3CCCC[C@H]23)n1 | -12.46
29 | CC(Cc1ccccn1)N(C)Cc1ccc2c(c1)CCO2 (stereo unspecified) | 27.39
30 | CN(C)[C@@H]1CN(C(=O)Cc2ccc(F)cc2)[C@@H]2CCCO[C@H]12.O=C(O)C(F)(F)F | 85.9
31 | CN1CCC2(CC1)CNC(=O)c1ccccc1O2 | -4.791
32 | O=S1(=O)CCC(n2cc(C3=CCN(CCc4ccccc4)CC3)cn2)C1 (stereo unspecified) | -5.355
33 | Cc1cccnc1CCNC(=O)[C@@]12CNC[C@@H]1CN(S(C)(=O)=O)C2 | -16.39
34 | O=C(C1CCCCC1)N1C[C@@H]2CCNC[C@@H]21 | -27.82
35 | CN1CCN(S(=O)(=O)c2ccccc2)Cc2cccnc21.O=C(O)C(F)(F)F | 87.5
36 | CC(C)(C)c1cn(C[C@H]2CC3CCN2C[C@@H]3C(=O)N2CCOCC2)nn1 (stereo partly specified) | -7.534
37 | N#Cc1cccc(C(=O)NS(=O)(=O)c2ccc(C#N)c(Cl)c2)c1 | -1.961
38 | Cl.Cl.c1ccc(COC[C@H]2CCC[C@@]23CNCCO3)nc1 | 88.66
39 | COc1ncccc1CN1CC[C@H]2[C@H]1CCN2CCN(C)C.O=C(O)C(F)(F)F.O=C(O)C(F)(F)F.O=C(O)C(F)(F)F.O=C(O)C(F)(F)F | -2.708
40 | CN(Cc1cccnc1)[C@@H]1CN(CC2CC2)[C@@H]2CCCO[C@H]12.O=C(O)C(F)(F)F.O=C(O)C(F)(F)F.O=C(O)C(F)(F)F | -5.445
41 | O=C(O)C(F)(F)F.c1ccc(NC[C@@H]2CCC[C@@H]3CN(Cc4cc[nH]n4)C[C@@H]32)nc1 | -6.028
42 | CC(C)CN1C(=O)C2(CCCC2)NC1c1cccnc1 (stereo unspecified) | -3.888
43 | CC(C)=CCN1C[C@H]2CC[C@@H]1CN(C(=O)CSc1ccncc1)C2 | 19.74
44 | CCOCCC(=O)N1C[C@H]2CC[C@@H]1CN(Cc1ccncc1)C2 | 3.16
45 | Cc1nc[nH]c1CN1C[C@@H]2OCCN(c3ncccn3)[C@@H]2C1.O=C(O)C(F)(F)F | -20.21
46 | CO[C@H]1CCN(c2ncc(F)cn2)[C@@H]2CN(Cc3ccco3)C[C@H]12.O=C(O)C(F)(F)F.O=C(O)C(F)(F)F | 23.38
47 | COc1ccc(CC(=O)N2CCN(Cc3ccco3)C[C@@H]2C)cc1OC | 120.6
48 | O=C(NCc1cccnc1)[C@H]1CN2CCC1C[C@@H]2Cn1cc(CO)nn1 (stereo partly specified) | 4.498
49 | O=C(O)C(F)(F)F.O=C(O)C(F)(F)F.c1cnc(N2CCO[C@H]3CN(CC4CC4)C[C@H]32)nc1 | 92.7
50 | CN(C)[C@@H]1CN(C(=O)Cc2cccc(F)c2)[C@@H]2CCCO[C@H]12.O=C(O)C(F)(F)F | 118.8
51 | CC(C)NC(=O)[C@H]1C[C@@H]2[C@@H](C1)OCCN2Cc1cccnc1.O=C(O)C(F)(F)F.O=C(O)C(F)(F)F | 1.72
